Consider 14 compounds from PubChem BioAssay (NCI).

Each structure is given as a SMILES string. About 83,000 compounds went through this panel and 20% of them were active in at least one assay; those are over-represented in the sample as a whole.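 The test compound was applied at a single concentration to cells in 96-well plates for 48 hours, and percent growth was recorded.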 Unmarked numbers belong to inactive results. Calls of active or inactive are those of the source. How the source made its calls: active means growth percent below 10; inactive means the rest.

Test in all cases: NCI-60 one-dose screen, 48 h (100 = growth as untreated, 0 = no growth, -100 = all killed)
Common to all, as to conditions: 10 µM unless noted

The test system of assay [1] is SR leukemia.
Assay [2] relates to RPMI-8226 leukemia.
In assay [3] the test system is OVCAR-8 ovarian.
In assay [4] the test system is OVCAR-5 ovarian.
The test system of assay [5] is OVCAR-4 ovarian.
The test system of assay [6] is SK-OV-3 ovarian.
Assay [7] deals with IGROV1 ovarian.
For assay [8], the system named is HS 578T breast.
Assay [9] concerns NCI/ADR-RES ovarian.
Assay [10] has as its system OVCAR-3 ovarian.

As to `COc1ccc2[nH]c(-c3ccc(Cl)cc3)cc(=O)c2c1`, the growth in assay [1] was 100%; in assay [2], 96.3%; in [3], 103%; in assay [4], 97.7%; in assay [5] it was 98.5%; in [6] it was 99.6%. In addition, the growth in assay [7] was 102%; in [8] it was 99.7%; in assay [9] it was 102%.

For `Brc1cnc2[nH]cc(-c3nnc(-c4ccccc4)o3)c2c1`, the growth in [1] is 68.5%; in assay [2] it was 85%; in assay [3], 84.7%; in [4] it was 96.5%; in assay [5], 71.3%; in [7], 41.2%. The results for the growth in assay [10], in assay [8] and in assay [9] were 70.2%, 79.2% and 80%, respectively.

With `COc1cc(OC)c2c(c1)c1nc3cc(C)c(C)cc3nc1n2CCN(C)C`, the growth is 49.4% in assay [1]; 65.2% in assay [2]; 79.3% in [3]; 105% in assay [4]; 87.8% in assay [5]; 93.7% in assay [6]. Further, the growth in assay [7] was 87.2%; in assay [8], 91.9%; in assay [9], 82%.

With `NCCNc1nc(-c2ccccc2)nc2nc(-c3ccccc3)oc12`, the growth in assay [1] is 7.63% (active); in assay [2], 68.7%; in [3], 97.7%; in assay [4], 105%; in [5] it was 96.5%; in [7], 81.8%. Also, the results for the growth in [8] and in assay [9] were 91.3% and 91.8%, respectively.

Regarding `N#CCCCCCn1c2ccccc2c2c3[nH]c(=O)[nH]c(=O)c3c3c4ccccc4n(CCCCCC#N)c3c21`, the growth in assay [1] was 20.3%; in assay [2] it was 53.4%; in assay [3], 27.4%; in assay [4] it was 92.4%; in assay [5] it was 58.7%; in [6], 72.7%. Moreover, the figures for the growth in assay [7], in [8] and in [9] were 22.4%, 51.6% and 89.4%, respectively.

In the case of `N=C(N)c1ccc(-c2ccc(-c3cc(F)cc(F)c3)o2)nc1`, the growth in assay [1] is 7.21% (active); in assay [2] it was 60.5%; in [3], 97.5%; in assay [4], 88.9%; in [5], 96.2%; in [7], 88.6%. Also, the growth is 95.6% in assay [10], 87.8% in assay [8] and 94.6% in assay [9].

For `C/C(=C(/c1ccccc1)c1ccc(N2C(=O)c3cccc4c(NCc5ccccc5)ccc(c34)C2=O)cc1)c1ccccc1`, the growth in [1] is 83.6%; in [2] it was 102%; in assay [3], 95%; in [4] it was 102%; in assay [5] it was 101%; in assay [6], 111%. Moreover, the results for the growth in assay [7], in [8] and in assay [9] were 94.8%, 96% and 97.9%, respectively.

As for `CN(C)c1ccc(-c2ccc(-c3ccc(C(=N)N)c(F)c3)s2)cc1`, the growth in [1] was 1.32% (active); in assay [2], -52.6% (active); in assay [3], -26.4% (active); in assay [4], -89.2% (active); in assay [5] it was -85.1% (active); in assay [7], -84% (active). Moreover, the growth in assay [10] is -88.2% (active); in assay [8], 102%; in [9] it was -49.2% (active).

`O=C(CI)Nc1ccc(O)c2ccccc12`: the growth is -1.5% (active) in assay [1]; -18.8% (active) in assay [2]; -22.9% (active) in assay [3]; 18.5% in [4]; 26.6% in assay [5]; 77.5% in [6]. Besides, the growth in assay [7] is -15.5% (active); in assay [8] it was 33.2%; in assay [9], -15.1% (active).

Regarding `CCOC(=O)C1OC1(c1ccccc1)c1ccccc1` (stereo not given), the growth is 108% in [1]; 95.6% in assay [2]; 99.6% in [3]; 99.6% in [4]; 121% in assay [5]; 112% in assay [6]. In addition, the growth is 99.6% in assay [7], 114% in assay [8] and 105% in [9].

`CC(C)=CCC[C@](C)(O)[C@H]1CC[C@]2(C)[C@@H]1CC[C@@H]1[C@@]3(C)C/C(=C/c4cccc([N+](=O)[O-])c4)C(=O)C(C)(C)[C@@H]3CC[C@]12C`: the growth in [1] was 72.7%; in assay [2], 59.9%; in assay [3], 77.5%; in [4], 94.1%; in assay [5], 82.5%; in [6] it was 109%. For the same compound, the growth in [7] was 107%; in [8], 93.3%; in assay [9], 101%.

For the compound `COc1ccc2[nH]cc(-c3nc(-c4c[nH]c5ncccc45)cs3)c2c1`, the growth is -7.54% (active) in assay [1]; 40.9% in assay [2]; 44.8% in assay [3]; 81.5% in assay [4]; 41.4% in assay [6]; 30.7% in [7]. The values for the growth in [10], in assay [8] and in assay [9] were 50.6%, 57.5% and 47%, respectively.

In the case of `COc1ccc(C(=O)c2cc(OC)c(OC)c(OC)c2)cc1/C=C/C(=O)c1cc(OC)c(OC)c(OC)c1`, the growth is 43.2% in assay [1]; 67% in [2]; 86.7% in [3]; 88.7% in [4]; 105% in assay [6]; 95.9% in assay [7]. Further, the values for the growth in assay [10], in assay [8] and in assay [9] were 99.3%, 82.4% and 81.1%, respectively.

Consider `Oc1cccc2oc(=S)[nH]c12`, for which the growth was 90.4% in assay [1]; 106% in assay [2]; 112% in assay [3]; 97.4% in assay [4]; 108% in [6]; 110% in assay [7]. Also, the growth was 125% in assay [10], 109% in assay [8] and 102% in assay [9].
